This is an account of results in PubChem BioAssay (EPA / NIEHS).

One may read the AC50 as the midpoint of the concentration-response curve, whichever way the signal moves.

Test [1] concerns the target Agonist Androgen Response Element (ARE), AR (gene 367) (UniProt P10275). Description: OT_AR_ARELUC_AG_1440: Odyssey Thera (OT) 24-hour CHO-K1 Luciferase Assay for Agonist Androgen Response Element (ARE) (AID 2283379). The method in brief: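 Seed CHO-K1 cells; dose compounds for 24 h; add D-luciferin plus ATP in PBS; read luminescence. Signal increase relative to vehicle defines agonist activity, with at least 3 replicate wells per sample.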

The target of test [2] is Estrogen receptor beta (Homo sapiens) (UniProt Q92731). Description: OT_ER_ERbERb_1440: Odyssey Thera (OT) 24-hour HEK293T Protein-Complementation Assay for Estrogen Receptor-beta/-beta Homodimer (AID 2283380).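 Also: fluorescence gain from ER beta LBD homodimer complementation read by laser scanning cytometry; scored as signal increase over DMSO baseline for both agonists and antagonists.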 The procedure, abridged:
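HEK293T cells stably expressing human ER-beta LBD (aa 310-547) PCA homodimer pair, dosed 24 h; formaldehyde-fixed, Draq5-stained. Readout: increase in nuclear (agonist) or nuclear plus cytoplasmic (antagonist) fluorescence intensity versus DMSO, gain-of-signal fitting.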

The target in test [3] is Estrogen receptor (Homo sapiens) (UniProt P03372). Description: OT_ERa_GFPERaERE_0120: Odyssey Thera (OT) 2-hour HeLa Transcription Induction Assay for Estrogen Receptor (AID 2283382). The method in brief:
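HeLa cells were dosed with test chemical and read 2 hours later for GFP-ERα/ERE-linked fluorescent protein induction by fluorescence microscopy. Gain-of-signal was fitted relative to DMSO baseline, quantified by high content image analysis.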

Test [4] has as its target Retinoic acid receptor RXR-alpha (Homo sapiens) (UniProt P19793). Description: OT_NURR1_NURR1RXRa_0480: Odyssey Thera (OT) 8-hour HEK293T Protein Complementation Assay for Nurr1/retinoid X receptor (RXR) (AID 2283385). The procedure, abridged: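 HEK293T cells expressing Nurr1 and RXRα fused to reporter fragments were dosed with compound for 8 hours. Complex formation was read as fluorescence intensity and analysed as gain of signal against DMSO as baseline.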

Test [5] has the same target. Description: OT_NURR1_NURR1RXRa_1440: Odyssey Thera (OT) 24-hour HEK293T Protein Complementation Assay for Nurr1/retinoid X receptor (RXR) (AID 2283386). The method in brief:
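HEK293T cells were dosed with compound and read 24 h later by fluorescence intensity in a protein-fragment complementation format, where Nurr1–RXRα interaction reconstitutes a split reporter. Activity was fitted as gain of signal relative to DMSO baseline.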

Test [6] addresses Peroxisome proliferator-activated receptor gamma (Homo sapiens) (UniProt P37231). Description: OT_PPARg_PPARgSRC1_0480: Odyssey Thera (OT) 8-hour Protein-Complementation Assay for Peroxisome Proliferator-activated Receptor Gamma / SRC-1 Co-activator (AID 2283387).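 Also: nuclear to cytoplasmic split Venus YFP fluorescence ratio reporting PPARg SRC-1 interaction.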 The procedure, abridged: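 Protein-fragment complementation in HEK293T: Venus YFP halves (residues 1-158, 159-239, mutated to IFP1/IFP2) fused to PPARg/SRC-1. 8 h exposure; N/C ratio at 488 nm; DMSO negative control.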

Test [7] has the same target. Description: OT_PPARg_PPARgSRC1_1440: Odyssey Thera (OT) 24-hour Protein-Complementation Assay for Peroxisome Proliferator-activated Receptor Gamma/ SRC-1 Co-activator (AID 2283388).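 Also: nuclear to cytoplasmic ratio of reconstituted Venus YFP fluorescence in fixed imaged cells.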 The procedure, abridged:
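Cells carrying the PPARg/SRC-1 fragment-complementation reporter receive compound for 24 hours, are fixed and counterstained with Draq5, then imaged. Increased nuclear relative to cytoplasmic YFP fluorescence above DMSO baseline indicates binding activity.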

Test [8] has as its target Estrogen receptor (Homo sapiens) (UniProt P03372). Description: OT_ERa_GFPERaERE_0480: Odyssey Thera (OT) 8-hour HeLa Transcription Induction Assay for Estrogen Receptor (AID 2283381; active = hit-call score of the fitted dose curve at least 0.9, where 1 is the maximum; inactive = score below 0.9). The method in brief:
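HeLa cells dosed with compound and imaged by fluorescence microscopy at 8 h; GFP induction from an ERE reporter quantified by high-content image analysis and fitted as gain of signal against DMSO baseline.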

Test [9] can be described thus: CEETOX_H295R_11DCORT: CeeTox H295R High-throughput Steroidogenesis Assay for 11-Deoxycortisol (11DCORT) (AID 2283432; active = hit-call score of the fitted dose curve at least 0.9, where 1 is the maximum; inactive = score below 0.9;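 as to AC50: 11-deoxycortisol secreted into the medium measured by LC-MS/MS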). The settings on record: actives raise or lower the signal. The method in brief:
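Adrenal carcinoma line H295R, run per OECD 456 with minor changes, was forskolin-stimulated (10 uM, 48 h) before a 48 h chemical exposure at 0.1% DMSO. Secreted 11-deoxycortisol was quantified by HPLC-MS/MS.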

A short description of test [10]: CEETOX_H295R_OHPREG: CeeTox H295R High-throughput Steroidogenesis Assay for OH-Pregnenolone (OHPREG) (AID 2283434; active = hit-call score of the fitted dose curve at least 0.9, where 1 is the maximum; inactive = score below 0.9). The following applies: actives raise or lower the signal. The method in brief:
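Human adrenal H295R cells were prestimulated 48 h with 10 uM forskolin, then exposed 48 h to chemical in 0.1% DMSO. Medium 17alpha-hydroxypregnenolone was quantified by HPLC-MS/MS after MTBE extraction; bidirectional fitting versus DMSO baseline.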

The structures appear in SMILES notation. Several values for one entry are separate records, joined by “and”; a condition that tells them apart may be missing. Identical values can stand only once. Results filed as inconclusive are left out. Some structures have more than one record in an assay (separate samples or runs), and their calls can disagree. Activity calls are given as the source filed them. The calls were made as follows, unless noted: active = hit-call score of the fitted dose curve at least 0.9, where 1 is the maximum; inconclusive = response in the unintended direction; inactive = score below 0.9.

Chain of Estrogen receptor (Homo sapiens) (P03372 whole entry, looked up): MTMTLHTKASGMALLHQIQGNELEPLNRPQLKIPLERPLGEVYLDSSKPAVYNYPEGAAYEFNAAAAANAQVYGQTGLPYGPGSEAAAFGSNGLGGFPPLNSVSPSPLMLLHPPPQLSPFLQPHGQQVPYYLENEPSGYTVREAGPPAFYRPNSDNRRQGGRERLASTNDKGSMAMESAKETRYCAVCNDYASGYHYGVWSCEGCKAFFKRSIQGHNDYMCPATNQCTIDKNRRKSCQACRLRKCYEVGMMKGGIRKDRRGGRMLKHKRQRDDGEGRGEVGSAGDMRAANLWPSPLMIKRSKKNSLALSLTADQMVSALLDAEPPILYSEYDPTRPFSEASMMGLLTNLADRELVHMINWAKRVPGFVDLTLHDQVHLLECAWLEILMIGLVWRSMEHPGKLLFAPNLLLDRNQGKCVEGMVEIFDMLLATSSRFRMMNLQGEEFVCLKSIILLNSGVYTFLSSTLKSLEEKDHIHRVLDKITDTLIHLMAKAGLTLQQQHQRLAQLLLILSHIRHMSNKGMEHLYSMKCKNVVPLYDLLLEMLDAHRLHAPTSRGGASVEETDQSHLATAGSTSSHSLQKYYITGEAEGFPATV
Chain of Retinoic acid receptor RXR-alpha (Homo sapiens) (P19793 whole entry, looked up, the tested form may be a part): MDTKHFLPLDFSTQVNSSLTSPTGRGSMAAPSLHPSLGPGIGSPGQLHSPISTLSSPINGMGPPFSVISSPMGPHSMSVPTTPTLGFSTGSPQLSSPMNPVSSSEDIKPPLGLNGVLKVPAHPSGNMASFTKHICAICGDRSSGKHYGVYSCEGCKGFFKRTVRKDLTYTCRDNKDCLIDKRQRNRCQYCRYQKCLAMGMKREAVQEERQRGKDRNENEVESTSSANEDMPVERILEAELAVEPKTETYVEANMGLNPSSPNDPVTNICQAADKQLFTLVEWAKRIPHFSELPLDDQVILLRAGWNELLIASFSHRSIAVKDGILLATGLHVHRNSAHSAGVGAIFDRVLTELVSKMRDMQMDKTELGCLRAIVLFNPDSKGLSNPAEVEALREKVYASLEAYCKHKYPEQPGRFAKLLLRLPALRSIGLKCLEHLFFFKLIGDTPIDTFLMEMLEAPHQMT
Chain of Peroxisome proliferator-activated receptor gamma (Homo sapiens) (P37231 whole entry, looked up, the tested form may be a part): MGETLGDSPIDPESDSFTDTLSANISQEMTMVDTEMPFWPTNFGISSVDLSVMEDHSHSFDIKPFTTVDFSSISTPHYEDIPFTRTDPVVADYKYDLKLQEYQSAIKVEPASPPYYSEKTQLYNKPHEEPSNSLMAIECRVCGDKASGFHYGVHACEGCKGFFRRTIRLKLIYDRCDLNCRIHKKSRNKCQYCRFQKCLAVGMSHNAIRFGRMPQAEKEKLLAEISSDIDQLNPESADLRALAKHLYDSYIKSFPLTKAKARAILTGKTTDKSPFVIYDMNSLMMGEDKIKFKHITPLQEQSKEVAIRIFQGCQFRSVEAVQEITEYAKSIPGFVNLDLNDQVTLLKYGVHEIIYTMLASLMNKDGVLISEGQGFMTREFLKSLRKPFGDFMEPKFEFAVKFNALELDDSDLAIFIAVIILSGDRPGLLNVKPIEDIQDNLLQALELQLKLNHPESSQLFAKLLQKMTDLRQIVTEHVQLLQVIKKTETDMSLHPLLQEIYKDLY
Chain of Estrogen receptor beta (Homo sapiens) (Q92731 whole entry, looked up, the tested form may be a part): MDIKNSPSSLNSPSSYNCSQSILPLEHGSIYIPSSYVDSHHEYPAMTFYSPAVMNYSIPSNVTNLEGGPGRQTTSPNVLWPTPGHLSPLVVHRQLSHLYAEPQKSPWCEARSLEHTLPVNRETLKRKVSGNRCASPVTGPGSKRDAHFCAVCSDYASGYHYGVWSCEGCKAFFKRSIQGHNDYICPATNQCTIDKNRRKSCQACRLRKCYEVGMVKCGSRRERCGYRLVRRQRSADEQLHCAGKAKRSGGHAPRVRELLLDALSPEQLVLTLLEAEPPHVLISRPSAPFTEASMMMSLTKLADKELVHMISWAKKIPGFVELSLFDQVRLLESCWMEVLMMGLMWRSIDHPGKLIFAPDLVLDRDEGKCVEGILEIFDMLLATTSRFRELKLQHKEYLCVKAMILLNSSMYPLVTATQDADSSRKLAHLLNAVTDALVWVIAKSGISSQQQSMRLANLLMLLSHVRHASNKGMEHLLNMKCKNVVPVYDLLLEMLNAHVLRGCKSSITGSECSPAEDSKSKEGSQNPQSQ
Chain of Agonist Androgen Response Element (ARE), AR (gene 367) (P10275 whole entry, looked up): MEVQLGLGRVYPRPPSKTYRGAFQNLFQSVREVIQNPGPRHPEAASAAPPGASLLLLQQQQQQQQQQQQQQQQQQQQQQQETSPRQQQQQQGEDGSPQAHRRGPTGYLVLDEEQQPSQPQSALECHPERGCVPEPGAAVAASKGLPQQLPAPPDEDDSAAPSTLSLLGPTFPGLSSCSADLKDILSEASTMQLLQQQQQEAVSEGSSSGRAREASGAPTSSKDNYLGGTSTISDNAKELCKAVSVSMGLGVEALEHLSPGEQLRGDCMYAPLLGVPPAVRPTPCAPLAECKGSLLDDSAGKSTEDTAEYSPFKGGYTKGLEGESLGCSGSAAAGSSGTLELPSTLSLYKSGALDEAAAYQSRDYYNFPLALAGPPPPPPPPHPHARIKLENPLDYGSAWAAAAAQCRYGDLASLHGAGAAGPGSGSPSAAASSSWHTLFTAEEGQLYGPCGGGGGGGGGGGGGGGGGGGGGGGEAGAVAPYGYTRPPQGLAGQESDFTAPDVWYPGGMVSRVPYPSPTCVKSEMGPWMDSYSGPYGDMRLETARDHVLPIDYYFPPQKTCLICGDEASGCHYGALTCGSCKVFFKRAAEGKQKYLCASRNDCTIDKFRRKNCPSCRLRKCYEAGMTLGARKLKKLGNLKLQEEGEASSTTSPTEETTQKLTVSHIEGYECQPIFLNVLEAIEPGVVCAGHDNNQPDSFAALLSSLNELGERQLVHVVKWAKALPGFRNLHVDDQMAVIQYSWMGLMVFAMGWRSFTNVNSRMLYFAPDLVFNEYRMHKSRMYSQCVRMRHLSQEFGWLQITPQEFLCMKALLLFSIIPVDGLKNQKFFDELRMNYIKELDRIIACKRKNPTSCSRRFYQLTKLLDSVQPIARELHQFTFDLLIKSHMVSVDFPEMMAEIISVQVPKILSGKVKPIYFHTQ

With `CCOP(=O)(OCC)Oc1nc(Cl)c(Cl)cc1Cl`, the result in test [1], in test [2], in [3], in [4], in test [5] and in test [6] was inactive. Further, the compound was called inactive in [7]. In addition, in test [5], the AC50 is 9.87 µM (active).
With `COc1cc(OC)nc(NC(=O)NS(=O)(=O)c2ncccc2OCC(F)(F)F)n1`, the outcome in [2], in test [8], in test [3], in test [5], in [6] and in test [7] was inactive.
For `COc1ccc(-c2ccccc2)cc1NNC(=O)OC(C)C`, the outcome in test [1], in [2], in test [8], in [3], in [4] and in [5] was inactive. Moreover, the compound was classed as inactive in test [6] and in test [7].
On to `Nc1c(Cl)c(F)nc(OCC(=O)O)c1Cl`, for which the compound was classed as inactive in [1], in test [2], in test [8], in test [3], in test [5] and in test [6]. For the same compound, the result in test [7] was inactive.
Turning to `CC1(C)C(C=C(Cl)Cl)C1C(=O)OC(C#N)c1cccc(Oc2ccccc2)c1` (centres undefined), the result in [2], in test [8], in test [3], in test [4], in test [5] and in test [6] was inactive. Further, the compound was called inactive in test [7], in [9] and in test [10].
As to `CCN(CC)c1nc(C)cc(OP(=S)(OC)OC)n1`, the AC50 in test [2] is 50 µM (active). Besides, the call in test [8], in [3], in test [4], in test [5], in test [6] and in [7] was inactive. Also, the compound was classed as inactive in test [9] and in [10].
Take `Nc1cnn(-c2ccccc2)c(=O)c1Cl`: the call in test [2], in test [8], in test [3], in [5], in test [6] and in test [7] was inactive. Moreover, the outcome in test [9] and in [10] was inactive.
With `CSC(=O)c1c(C(F)F)nc(C(F)(F)F)c(C(=O)SC)c1CC(C)C`, the AC50 in [2] was 21.5 µM (active); in [5], 69.6 µM (active). In addition, the result in [3], in test [4], in test [5], in [6] and in [7] was inactive.
Consider `Cc1ccc(N=CN(C)C=Nc2ccc(C)cc2C)c(C)c1`, for which the outcome in [2], in [3], in test [6] and in test [7] was inactive. Besides, the AC50 in test [4] was 50 µM (active); in [5], 80.8 µM (active) and 31.9 µM (active).
Take `CC1(C)C(C(=O)OC(C#N)c2cccc(Oc3ccccc3)c2)C1(C)C` (centres undefined): the result in test [2], in test [3], in [4], in [5], in test [6] and in [7] was inactive.
Consider `CNC(=O)N(C)c1nnc(C(C)(C)C)s1`, for which the result in [2], in test [8], in test [3], in [4], in test [5] and in [6] was inactive. Moreover, in [7], the compound was classed as inactive.
Regarding `Clc1cccc(C(Cl)(Cl)Cl)n1`, the compound was called inactive in test [1], in [2], in test [8], in [3], in [4] and in test [5]. The compound was classed as inactive in test [6] and in test [7].
`CCC(C)n1c(=O)[nH]c(C)c(Br)c1=O` (centres undefined): the compound was called inactive in test [2], in test [8], in [3], in test [4], in [5] and in [6]. Further, the outcome in [7] and in test [10] was inactive.
For the compound `CCNP(=S)(OC)O/C(C)=C/C(=O)OC(C)C` (centres undefined), the compound was classed as inactive in test [2], in test [8], in [3], in test [4], in [5] and in test [6]. For the same compound, the compound was called inactive in test [7]. Also, the AC50 in test [9] is 65.9 µM (active); in [10], 61.8 µM (active).
Consider `COC(=O)N(C(=O)N1CO[C@@]2(C(=O)OC)Cc3cc(Cl)ccc3C2=N1)c1ccc(OC(F)(F)F)cc1`, for which the call in test [1], in test [2], in test [3], in [4], in [5] and in test [6] was inactive. Besides, the compound was classed as inactive in [7].
Turning to `COC(=O)NS(=O)(=O)c1ccc(N)cc1`, the outcome in [2], in test [8], in test [3], in test [5], in test [6] and in test [7] was inactive.
